# p53 reactivator – re-activators of mutant p53; H1299 p53-A138V BP100-luciferase reporter, luminescence, 24 h; 0.063% of 320,000 active; Potency, µM (doses to about 92.2 µM), for the others: at the highest dose activity change, positive = activation, actives largely listed as activators; also: potency is read from the fitted curve at half-maximal effect; % of control where 0% means no effect; nearly all actives have a fitted effect of over 45% in size
#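 H1299 (p53-null), stable ts p53-A138V + BP100-Luc; 1000 cells/well, Opti-MEM/10% FBS; cpd 4 pt, 1:5; 24 h, 37 deg C, 5% CO2; detection reagent 10 min RT; luminescence.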
# GLP1R cytotox – cytotoxic in the GLP-1 receptor inverse agonist counter-screen; HEK293 cAMP-luciferase reporter cells, luminescence, 24 h; 0.13% of 410,000 active; AID 624418; Potency, µM (doses to about 38.3 µM), without a hit: top-dose activity change, negative = inhibition, most hits filed as inhibitors;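 also: loss of luciferase light is scored as toxicity; potency is read from the fitted curve at half-maximal effect; % is scaled to controls: 0 for no effect and ±100 for the full control effect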
#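 Cells in DMEM/10% Nu serum/1% pen-strep, 1536-well format. Pre-incubated 12 h, dosed with 23 nL compound, incubated a further 24 h. Luciferase detection, 12 min at room temp, luminescence.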
# ClpP mod – qHTS Assay for Activators of ClpP; ATP-dependent Clp protease proteolytic subunit (Bacillus subtilis (strain 168)), P80244; purified B. subtilis ClpP, FRET peptide cleavage, 20 min; Potency, µM (doses to about 57.5 µM), for inactives: at the highest dose activity change, negative = active; 1.9% of 340,000 active; AID 651965, 2013; active = well fitted falling curve with a large enough effect; inconclusive = small, poorly fitted or top-dose-only effect; inactive = no such curve, though single readings can be large or run the other way; also: potency is read from the fitted curve at half-maximal effect; the source files actives as falling curves though it sought activators and does not explain the sign; nearly all actives have a fitted effect of over 65% in size
# Target sequence (P80244 whole entry, looked up): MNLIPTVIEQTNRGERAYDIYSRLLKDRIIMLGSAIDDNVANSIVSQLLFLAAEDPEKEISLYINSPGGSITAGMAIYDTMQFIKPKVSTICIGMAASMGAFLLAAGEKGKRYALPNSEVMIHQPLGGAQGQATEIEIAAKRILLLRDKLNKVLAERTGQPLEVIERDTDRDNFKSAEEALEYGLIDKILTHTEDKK
#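 ClpP 10 microg/mL final, pH 8 Tris/KCl buffer with BSA, glycerol, Tween-20; compound pinned in; FRET-FV substrate; RT 20 min; Ex320/Em430; ΔFRET vs ADEP 5.8 microM, DMSO, no enzyme.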
# LDHA inh – inhibitors of human lactate dehydrogenase A. P00338. activity change, % (values are at about 110 or 230 µM). purified LDHA, NADH/diaphorase-resazurin fluorescence; hits give low values. 0.15% of 480,000 active; in the data active = activity change below about -30%; inconclusive = mostly about -25% to -30%;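 also: plate controls were DMSO wells for no effect and wells without enzyme for full effect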
#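 Resorufin fluorescence (ex540/em590), read at 0 and 20 min after diaphorase/resazurin addition, reports the NADH left after a 5 min room-temperature reaction of 2 nM human LDH5 with 0.06 mM NADH and 0.2 mM pyruvate.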
# GLP-1R agonist – activates the human GLP-1 receptor; P43220; HEK293 GLP-1R CRE-luciferase, luminescence, 4-6 h; cells express a hypersensitive GLP-1R form; Potency, µM (titrated, usually from 45.6 µM), without a hit: at the top dose activation, usual class: activators; 0.007% of 380,000 active; AID 624172; also: potency is read from the fitted curve at half-maximal effect; % of control where 0% means no effect
# Target sequence (P43220 whole entry, looked up): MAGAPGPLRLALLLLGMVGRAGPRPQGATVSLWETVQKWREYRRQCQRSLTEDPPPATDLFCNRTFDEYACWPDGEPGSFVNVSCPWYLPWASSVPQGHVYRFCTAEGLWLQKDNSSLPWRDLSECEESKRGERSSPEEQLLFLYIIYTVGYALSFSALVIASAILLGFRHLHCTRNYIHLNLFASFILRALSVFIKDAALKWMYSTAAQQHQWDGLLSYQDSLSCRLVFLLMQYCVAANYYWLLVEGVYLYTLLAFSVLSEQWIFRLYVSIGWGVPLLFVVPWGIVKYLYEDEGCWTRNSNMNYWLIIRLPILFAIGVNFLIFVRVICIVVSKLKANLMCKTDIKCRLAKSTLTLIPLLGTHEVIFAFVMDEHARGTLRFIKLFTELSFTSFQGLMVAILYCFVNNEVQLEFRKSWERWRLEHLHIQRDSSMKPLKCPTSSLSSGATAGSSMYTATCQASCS
# GLP-1R inv ag – inverse agonists of human GLP-1 receptor | P43220 | HEK293 GLP-1R CRE-luciferase, luminescence, 24 h; GLP-1R form is constitutively active | Potency, µM (highest dose often 38.3 µM), without a hit: at the top dose activity change, negative = inhibition, hits mostly inhibitors | 1.6% of 410,000 active | AID 624417; also: potency is read from the fitted curve at half-maximal effect; % is scaled to controls: 0 for no effect and ±100 for the full control effect; nearly all actives have a fitted effect of over 55% in size
#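 Inverse agonism was detected as reduced cAMP-driven luciferase luminescence after 24 h compound treatment. The cells were HEK293 clones expressing constitutively active human GLP-1R with the reporter. Reporter-only and GPR119 cell lines served as counterscreen controls.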
# Active calls of the source: *; i = inactive; u = inconclusive; x = no result given; [ ] = dose if it differs, or a comment. Compounds with a hit are over-represented: about 2.9% of the library has one in this group of screens. Unless noted, calls follow the shape of the dose curve; as a rule, active = well fitted curve in the direction sought with a large enough effect; inconclusive = small, poorly fitted or top-dose-only effect, or another doubt; inactive = no such curve, though single readings can be large; an effect the other way counts as inactive or inconclusive.
SMILES,p53 reactivator,GLP1R cytotox,ClpP mod,LDHA inh,GLP-1R agonist,GLP-1R inv ag
CNC(=O)Oc1cccc(-c2cn3cc(Cl)ccc3n2)c1,x,0%,-1%,-9,0%,u
CCOc1cc(-c2ccc(N)c(OCC)c2)ccc1N,-12%,-14%,32µM*,-1,2%,-23%
CCN1CC2(COC(=O)c3ccccc3N)CCC(OC)C34C5CC6C(OC)CC(O)(C5C6OC)C(O)(C(OC)C23)C14 (stereo not drawn),-4%,-1%,16µM*,-4,17%,1%
O=C1CC(NC(=O)C(F)(F)F)=NN1c1ccccc1,-2%,u,x,-1,-9%,2.5µM*
Cc1ccccc1C(c1ncccc1C)N(C)C(=O)C1CCN(CCOc2ccc(Cl)cc2Cl)CC1 (stereo not drawn),x,10µM*,-3%,1,-11%,u
CC(C)c1cc(C(=O)OCC(=O)NC(=O)NCc2ccco2)c(O)c(C(C)C)c1,-11%,u,-2%,3,5%,3.5µM*
CCOP(=O)(OCC)C(NC(=O)Nc1ccc(Cl)c(Cl)c1)c1ccccc1 (stereo not drawn),-1%,-9%,3%,-1,1%,8.9µM*
CC(C)N1C(=O)CC2(CC[N+](C)(CCOC(=O)C(O)(c3ccccc3)c3ccccc3)CC2)C1=O (stereo not drawn),2%,-2%,2%,-34*,-26%,0%
CCn1cc2nc(SCc3c(F)cccc3Cl)n(CCc3ccccc3)c(=O)c2n1,x,-8%,-5%,-4,x,u
Cn1c(O)c(/C=N/Nc2ccccc2)c(=O)n(C)c1=O,2%,u,x,-5,9%,10µM*
COC(=O)C12CCc3c(ccc4cc(OC)ccc34)C1=CC(=O)C2 (stereo not drawn),x,187%,28µM*,-4,4%,87%
COc1ccc(CCNC(=O)COC(=O)Cc2ccccc2)cc1,16%,-3%,-1%,-5,3%,1%
COc1ccc(-c2nc3ccccc3c(=O)n2-c2ccc(OC)cc2)cc1,-1%,6%,0%,-1,2%,-27%
O=C1CC(c2cccnc2)=NN1c1ccccc1,16%,-6%,x,-4,6%,8%
CC1CCOC(=O)C=CC=CC(=O)OC2CC3OC4C5OC5(C)C(O)CC4(COC(=O)C1O)C2(C)C31CO1 (stereo not drawn),x,-41%,-10%,-6,-12%,-72%
Cc1ccc(NCc2cccn2-c2nnc(N3CCC(C(=O)NCc4ccc(OC(C)C)cc4)CC3)s2)cc1,x,-16%,-6%,-3,x,10µM*
CCN1C[C@]2(COC(=O)c3ccccc3N)CC[C@H](OC)C34[C@@H]5C[C@H]6[C@H](OC)[C@@H]5[C@](O)(C[C@@H]6OC)[C@@](O)([C@H]13)[C@@H](OC)[C@@H]42,-2%,-11%,4%,1,-5%,4%
c1cc2n(c1)-c1c(ccc3c1OCO3)CNC2c1ccc2c(c1)OCO2 (stereo not drawn),-5%,-26%,2%,-1,0%,8.9µM*
Cc1cccc(OP(N)(=O)Oc2cccc(C)c2C)c1C,0%,-4%,0%,-1,6%,11µM*
Cc1cccc(OCC(=O)N2CCN(Cc3cccnc3)CC2)c1,-2%,-2%[7.66 µM],28µM*,-33*,0%,-5%[7.66 µM]
C[C@]12CC[C@@H]3c4cc(O)c(O)cc4CC[C@H]3[C@@H]1CC[C@@H]2O,x,-23%,1%,18,0%,u
CN(C(=O)CSc1nc2ccc(NC(=O)COc3ccc(Cl)cc3)cc2s1)c1ccccc1,x,-9%,-6%,-2,x,5.6µM*
Cc1ccc(NC2=NCCCS2)c(C)c1C,6%,-7%,0%,-4,0%,u
C=CCn1c(O)c(C(CC)=Nc2ccc(C(=O)O)cc2)c(=O)[nH]c1=O,2%,-15%,x,-9,0%,-8%
CC(C)CNC(=O)c1c(N)n(Cc2ccc3c(c2)OCO3)c2nc3ccccc3nc12,-12%,99%,14µM*,0,4%,u
SMILES,p53 reactivator,GLP1R cytotox,ClpP mod,LDHA inh,GLP-1R agonist,GLP-1R inv ag
Cc1ccc(C2CC(=O)C(C=NCCN3CCN(C(=O)Cc4ccccc4)CC3)=C(O)C2)cc1 (stereo not drawn),1%,10%,32µM*,-6,10%,-11%
CCCNC(=O)c1c(N)n(Cc2ccc3c(c2)OCO3)c2nc3ccccc3nc12,2%,8%,-28%,-5,9%,0%
CCOC(=O)[C@]12Cc3cc(OC)ccc3[C@H]1N(CC(=O)OC)C(=O)c1cc(OC)ccc12,x,u,-2%,-3,-15%,u
CN(C)CCN(CC1CCCN(Cc2ccccc2F)C1)C(=O)Cc1ccccc1F (stereo not drawn),x,-21%,-1%,-2,-4%,10µM*
CN1CC(C(=O)c2cccc(C(F)(F)F)c2)C(c2ccc(Cl)cc2)C1 (stereo not drawn),-7%,-7%,x,2,10%,u
CC(C)OC(=O)c1c(N)n(Cc2ccco2)c2nc3ccccc3nc12,-1%,196%,14µM*,0,0%,33%
C[C@H](CO)N1C[C@H](C)[C@@H](CN(C)S(=O)(=O)c2cccs2)Oc2ccc(NC(=O)Nc3ccc(C(F)(F)F)cc3)cc2C1=O,0%,u,1%,0,-1%,8.9µM*
COc1ccc(N/N=C/c2c(O)n(-c3ccc(C)c(C)c3)c(=O)[nH]c2=O)cc1,12%,-12%,1%,18,-4%,u
CC(C)CCOP(=O)(c1ccc(N(C)C)cc1)C(O)c1ccc(Cl)cc1Cl (stereo not drawn),-11%,u,x,9,6%,6.3µM*
COc1cccc(CN2CCNCC2)c1,2%,-2%,x,-2,-2%,-3%
C[C@]12CC[C@H](O)C[C@H]1CC[C@@H]1[C@@H]2CC[C@]2(C)[C@@H](C3=CC(=O)OC3)CC[C@]12O,-11%,u,0%,-6,-10%,0.5µM*
CC(O)C1C=CC=CC(=O)OC2CC3OC4C5OC5(C)C(O)CC4(COC(=O)C(O)C(C)CCO1)C2(C)C31CO1 (stereo not drawn),x,-55%,32µM*,-6,-14%,u
c1ccc(Nc2c3c(nc4ccccc24)CCC3)cc1,10%,u,x,15,6%,11µM*
O=C1NC(c2cc3ccccc3nc2Cl)Nc2ccccc21 (stereo not drawn),-3%,4%[1.53 µM],-4%,-5,6%,-8%
CN(C)CCN(CC1CCCN(Cc2ccccc2F)C1)C(=O)Cc1c(F)cccc1F (stereo not drawn),x,-3%,2%,-1,-1%,u
N#Cc1ccc2nc(-c3ccc(CN4CCC(n5c(=O)[nH]c6ccccc65)CC4)cc3)c(-c3ccccc3)nc2c1,x,u,-4%,2,-1%,u
Cc1cccc(N=c2oc3cc(O)ccc3cc2C(N)=O)c1,u,i,28µM*,1,-2%,u
COc1cccc(C(=O)Oc2c(Sc3ccc(C)cc3)c(C)nn2C(C)(C)C)c1OC,x,u,-3%,3,x,3.2µM*
O=c1c2ccccc2nc(-c2ccccc2F)n1-c1ccccc1,-26%,-13%,x,-4,9%,u

# Bioassay records deposited in PubChem by National Center for Advancing Translational Sciences (NCATS).
